Data as given in PubChem BioAssay (NCATS).
Records with an inconclusive call do not appear. Calls of active or inactive are those of the source. Calls follow the shape of the full dose curve.

These molecules were tested against Peroxisome proliferator-activated receptor delta (Homo sapiens) (UniProt Q03181) (assay: qHTS assay for small molecule agonists of peroxisome proliferator-activated receptor delta signaling (AID 588534)). Settings: HEK293T PPARdelta-UAS-bla, beta-lactamase ratio, 18 h; series mostly up to 76.7 µM.
Sequence of Peroxisome proliferator-activated receptor delta (Homo sapiens) (Q03181 whole entry, looked up): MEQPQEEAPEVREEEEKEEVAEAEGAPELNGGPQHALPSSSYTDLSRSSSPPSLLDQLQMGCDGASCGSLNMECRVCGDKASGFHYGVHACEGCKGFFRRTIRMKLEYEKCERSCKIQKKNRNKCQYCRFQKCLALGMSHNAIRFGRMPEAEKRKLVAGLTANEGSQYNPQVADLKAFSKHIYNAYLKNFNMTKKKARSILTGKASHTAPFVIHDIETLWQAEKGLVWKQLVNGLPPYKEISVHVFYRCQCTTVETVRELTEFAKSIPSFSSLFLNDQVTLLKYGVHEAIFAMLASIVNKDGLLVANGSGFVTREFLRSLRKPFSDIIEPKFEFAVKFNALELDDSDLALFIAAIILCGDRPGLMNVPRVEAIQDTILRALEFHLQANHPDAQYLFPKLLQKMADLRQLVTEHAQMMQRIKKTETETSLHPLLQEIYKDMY
In short: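 Agonist-mode qHTS; reporter cells, 5 hrs 37 C pre-incubation; compound titration, 18 hrs 37 C; CCF4 dye, 2 hrs RT; fluorescence read. EC50/efficacy via Hill fit.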
With `NC(=O)c1ccc([N+](=O)[O-])cc1` the outcome was “inactive”. With `O=c1oc(=O)c2cc3c(=O)oc(=O)c3cc12` the outcome was “inactive”. `COC(=O)CS` was tested, and the outcome was “inactive”. For `CSc1ccc(C=O)cc1`, the outcome was “inactive”. With `O=Cc1ccc(Cl)c(Cl)c1` the outcome was “inactive”. With `Oc1ccc2cc(SSc3ccc4cc(O)ccc4c3)ccc2c1` the outcome was “inactive”. For `C=CCCCCCCCCCC`, the outcome was “inactive”. `CSC(=O)c1cccc2nnsc12` was tested, and the outcome was “inactive”. `CC(=C/C=C/C(C)=C/C=C/C=C(C)/C=C/C=C(C)/C=C/C(=O)O)/C=C/C(=O)O` was tested, and the outcome was “inactive”. For `CCC(C)c1ccccc1O` (centres undefined), the outcome was “inactive”. `CCCCN(CCCC)CCCCCCN(CCCC)CCCC` was tested, and the outcome was “inactive”. For `CC(C)C(=O)OC(=O)C(C)C`, the outcome was “inactive”. For `CCCCCCC(C)OC(=O)COc1nc(F)c(Cl)c(N)c1Cl` (centres undefined), the outcome was “inactive”. `COC(=O)CSc1cc(N=c2sc(=O)n3n2CCCC3)c(F)cc1Cl` was tested, and the outcome was “inactive”. For `CC(C)(C)C1CCC(O)CC1` (centres undefined), the outcome was “inactive”. With `CN(C)C(=O)Nc1ccccc1` the outcome was “inactive”. In the case of `CCCCCCCC/C=C\CCCCCCCC(=O)OC`, the outcome is reported as “inactive”. `CCSC(=O)N(CC(C)C)CC(C)C` was tested, and the outcome was “inactive”. With `Cc1cccc(C(=O)O)c1[N+](=O)[O-]` the outcome was “inactive”. With `CCNC(=S)NCC` the outcome was “inactive”. For `C[C@]12CC[C@@H]3c4ccc(O)cc4CC[C@H]3[C@@H]1CC[C@H]2O`, the outcome was “inactive”. For `CCCCCCCCCCCCCC(=O)OC`, the outcome was “inactive”. `S=C(NC1CCCCC1)NC1CCCCC1` was tested, and the outcome was “inactive”. In the case of `COC(=O)c1ccccc1C(=O)O`, the outcome is reported as “inactive”. In the case of `CC(C)(O)C(=O)O`, the outcome is reported as “inactive”. In the case of `O=c1[nH]ncc2ccccc12`, the outcome is reported as “inactive”. `CC(C)(C)C(O)/C(=C\c1ccc(Cl)cc1)n1cncn1` (centres undefined) was tested, and the outcome was “inactive”. With `CCN(Cc1cccc(S(=O)(=O)O)c1)c1ccc(C(=C2C=CC(=[N+](CC)Cc3cccc(S(=O)(=O)[O-])c3)C=C2)c2ccccc2)cc1` the outcome was “inactive”. For `CCCCCCCCCCCO`, the outcome was “inactive”. With `CCCC(=O)OC(=O)CCC` the outcome was “inactive”. `C=C(C)C(=O)OCCC[Si](OC)(OC)OC` was tested, and the outcome was “inactive”. In the case of `C=Cc1cccc(C)c1`, the outcome is reported as “inactive”. With `O=C(Cl)c1ccc(C(=O)Cl)cc1` the outcome was “inactive”. For `CC1=CC(C)(C)Nc2ccccc21`, the outcome was “inactive”. For `COCCOC(=O)c1ccccc1C(=O)OCCOC`, the outcome was “inactive”. For `CC(C)COC(=O)COc1cc(Cl)c(Cl)cc1Cl`, the outcome was “inactive”. For `O=[N+]([O-])c1ccc2nc[nH]c2c1`, the outcome was “inactive”. In the case of `CC1=CC2C3CC(C=C3C)C2C1` (centres undefined), the outcome is reported as “inactive”. In the case of `CCCC=O`, the outcome is reported as “inactive”.
